Smad3 inh: inhibitors of human Smad3 transcription factor binding; P84022; 88,000 tested, 0.29% active; TR-FRET Smad3/Dy647-FoxH1 peptide binding, europium anti-His; inhibition, % at 25 µM;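 active = compounds that reduce the energy-transfer binding signal between the protein and its labelled peptide by more than half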
ERa SRC1 inh: ER-alpha (human) coactivator binding inhibition; P03372; TR-FRET ER-alpha LBD / SRC-1 peptide, estradiol-bound; inhibition, % at 25.6 µM; 86,000 tested, 1.7% active; AID 629; in the data active = inhibition above about 50%
Target sequence (P03372 whole entry, looked up, the tested form may be a part): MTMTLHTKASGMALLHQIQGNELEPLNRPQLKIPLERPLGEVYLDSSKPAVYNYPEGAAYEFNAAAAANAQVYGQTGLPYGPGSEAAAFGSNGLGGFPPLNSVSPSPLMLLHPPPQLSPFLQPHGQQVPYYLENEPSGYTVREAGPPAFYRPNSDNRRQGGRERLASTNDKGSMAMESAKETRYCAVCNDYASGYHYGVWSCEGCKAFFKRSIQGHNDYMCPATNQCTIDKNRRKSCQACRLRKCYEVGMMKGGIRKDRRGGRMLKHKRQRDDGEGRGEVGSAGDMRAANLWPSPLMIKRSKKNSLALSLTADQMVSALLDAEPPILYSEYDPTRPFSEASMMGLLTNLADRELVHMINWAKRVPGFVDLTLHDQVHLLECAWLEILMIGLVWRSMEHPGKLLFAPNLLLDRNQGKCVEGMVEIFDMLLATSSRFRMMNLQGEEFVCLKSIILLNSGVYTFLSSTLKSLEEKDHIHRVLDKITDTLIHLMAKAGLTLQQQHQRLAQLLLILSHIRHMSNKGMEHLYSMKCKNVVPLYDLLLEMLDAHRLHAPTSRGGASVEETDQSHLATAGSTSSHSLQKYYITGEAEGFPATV
MRP1 act: activates MRP-1 | AID 799 | 140,000 tested, 0.61% active | viability increase, % at 10 µM | H69AR cells + doxorubicin, viability rescue, CellTiter-Glo;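 active = viability gain under doxorubicin at or above a set limit, the compound median plus 3 SD, cut at about 4.7% in these data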;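 also: MRP-1 overexpressing cells given doxorubicin 25 µM after compound pretreatment; 18-22 h compound pretreatment then 72 h with doxorubicin before readout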
ERa SRC1 pot: enhances coactivator binding to human estrogen receptor alpha | coactivator binding (% of control), % at 25.6 µM | TR-FRET ERalpha-LBD/SRC-Cy5 coactivator binding, 2 h; 100 = basal binding, no effect | AID 639 | P03372 | 86,000 tested, 1.3% active; in the data active = activity above about 200%;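 also: binding measured in presence of low estradiol as agonist stimulus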
ERb SRC1 inh: ER-beta (human) coactivator binding inhibition. TR-FRET ER-beta LBD / SRC1-Cy5 peptide binding; receptor agonist-loaded with 1 µM estradiol. inhibition, % at 25.6 µM. 86,000 tested, 1.3% active;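 active = compounds whose percent inhibition of the receptor-coactivator binding signal exceeds about 50% in the single-dose screen, limit read from the data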
MRP resist rev: reverses drug resistance mediated by MRP; H69AR cells + 2 uM doxorubicin, CellTiter-Glo, 72 h; differential viability (reversal), % at 10 µM; 85,000 tested, 0.04% active;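 active = viability drop by adding the cancer drug above about 55%, with treated viability meeting a 40% cutoff, limit read from the data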;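 also: larger differential means the compound sensitizes cells more to doxorubicin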
A number is an active result; - = inactive; . = no result shown; [ ] = dose if it differs, or a comment. The list is not random: actives were taken first. Their share in the collection is about 2.8%.

SMILES | Smad3 inh | ERa SRC1 inh | MRP1 act | ERa SRC1 pot | ERb SRC1 inh | MRP resist rev
Cc1ccc(C)c(/C(O)=C2/C(=O)C(=O)N(CCN3CCOCC3)C2c2ccco2)c1 (stereo not given) | - | - | - | - | 50.9 | -
Cc1n[nH]c(C)c1CCc1nc2c3ccccc3nc(SCC(N)=O)n2n1 | - | - | - | - | - | -
O=C(COC(=O)C1Cc2ccccc2CN1C(=O)c1ccccc1)Nc1ccc(SC(F)F)cc1 (stereo not given) | . | . | - | . | . | .
CCOC(=O)c1cc(C#N)c(SCc2ccc(C#N)cc2)nc1C | 64[fluorescence artefact?] | 72[fluorescence artefact?] | - | 252[fluorescence artefact?] | 66[fluorescence artefact?] | -
Clc1ccc(Br)cc1-c1nc(-c2ccncc2)no1 | - | - | - | 246[fluorescence artefact?] | - | -
CC(C)C[C@@H](N)C(=O)Nc1ccc2ccccc2c1 | - | . | . | . | . | .
COc1ccc(OCC(=O)N2CCN(C(=O)c3ccccc3)CC2)cc1 | - | - | - | 492.2[fluorescence artefact?] | - | -
N[C@@H](CC1=CS(=O)(=O)c2ccc(Cl)cc21)C(=O)O | 77.4 | . | . | . | . | .
COC(=O)c1cc(OC)c(OC)cc1NC(=O)c1ccc(Br)o1 | - | 57.5 | . | - | - | -
CCN(CC(=O)O)C(=O)c1cccnc1 | - | . | . | . | . | .
O=C1CN2CCN(CC2)CC(=O)Nc2ccc(cc2)S(=O)(=O)c2ccc(cc2)NC(=O)CN2CCN(CC2)CC(=O)Nc2ccc(cc2)S(=O)(=O)c2ccc(cc2)N1 | - | . | . | . | . | .
CN1CCc2c(sc(/N=C/c3ccco3)c2C(N)=O)C1 | - | - | - | - | - | -
O=C(/C(=C/O)N=Nc1ccccc1)c1ccncc1 | - | - | 6.3 | - | - | -
CCC1SC2=NC(C)=C(C(=O)OCCOC)C(c3ccc(C(=O)OC)cc3)N2C1=O (stereo not given) | - | - | 7.8 | - | - | -
O=C(Nc1ccc(N2CCCCC2)cc1)c1cccnc1Cl | - | - | - | - | - | -
Cc1nnc(N/N=C/c2cccc(OCc3ccc(Cl)c(Cl)c3)c2)n1N | . | . | - | . | . | .
Cc1cccc2cc(CN(Cc3cccs3)S(=O)(=O)c3ccc4c(c3)OCCO4)c(=O)[nH]c12 | . | . | 9.3 | . | . | .
COc1cc(OC)nc(NC(=O)C(C)C)n1 | - | 62.1 | - | - | - | -
Cc1ccc(C(=O)NC2CCSC2=O)cc1 (stereo not given) | 54[fluorescence artefact?] | - | - | - | - | -
CC12CCC(C/C1=N\N=C1\NC(=O)/C(=C\c3ccc(Cl)cc3)S1)C2(C)C (stereo not given) | . | . | - | . | . | .
COc1ccccc1/C=C/C=N/n1c(C2CCCCC2)n[nH]c1=S | . | . | 4.8 | . | . | .
Cc1ccc(NC(=O)/C(=C/c2cccs2)NC(=O)c2ccco2)cc1 | . | . | - | . | . | .
Cc1cc2cc(CNC(=O)Nc3ccccc3)ccc2n1C | - | - | - | 222[fluorescence artefact?] | - | -
O=C(O)c1cc(S(=O)(=O)Nc2ccc3oc(=O)sc3c2)ccc1O | - | - | - | - | 55[fluorescence artefact?] | -
O=C(O)CCCN1CCCCC1 | - | . | . | . | . | .
SMILES | Smad3 inh | ERa SRC1 inh | MRP1 act | ERa SRC1 pot | ERb SRC1 inh | MRP resist rev
CC(/C=N/NC(=O)c1ccncc1)=C\c1ccccc1 | . | . | - | . | . | .
Cc1ccc([C@@H](O)c2cnc(C)n2Cc2ccccc2)cc1 | - | . | . | . | . | .
Cn1nc(N)c2c(-c3ccc(Cl)cc3)c(C#N)c(N)nc21 | . | . | - | . | . | .
O=C(Nc1nc(-c2ccco2)c(-c2ccco2)s1)C1CCC1 | . | . | - | . | . | .
Nc1c(C(=O)NCc2ccccc2)nnn1Cc1ccc(F)cc1 | - | - | - | - | - | -
O=Cc1ccc2oc3nc4n(c(=O)c3c(=O)c2c1)CCCS4 | - | 66 | - | - | 58 | -
N#Cc1c(-c2ccccc2Cl)cc(-c2ccccc2)nc1Br | . | . | - | . | . | .
O=C(OC1CCc2ccccc2C1=O)c1ccccc1O (stereo not given) | - | - | 14 | - | - | -
O=C(Nc1ccc(N2CCN(c3ccc(O)cc3)CC2)cc1)Oc1ccccc1 | - | 95[fluorescence artefact?] | - | - | 57[fluorescence artefact?] | -
Cc1c(Cl)c(S(N)(=O)=O)cc2c1=NC=NS=2(=O)O | - | . | . | . | . | .
N#Cc1cn(-c2ccccc2)nc1-c1cc2ccccc2oc1=O | - | - | - | 212.2[fluorescence artefact?] | - | -
O=C(NC1CCSC1=O)c1cccc(C(=O)NC2CCSC2=O)c1 (stereo not given) | - | - | - | 208 | - | -
CCOc1ccc(Cn2nnc(C(=O)Nc3cc(C)cc(C)c3)c2N)cc1 | - | - | - | - | - | -
Cc1nc(N2CCN(Cc3ccccc3)CC2)nc2c1C(=O)CC(c1ccco1)C2 (stereo not given) | - | - | 5.6 | - | - | -
COc1ccc(C(=O)CSc2nnc(-c3ccccn3)n2Cc2ccco2)cc1 | - | - | - | 271[fluorescence artefact?] | - | -
CCCOc1ccc(C(=O)Nc2cc(-c3nn4c(C)nnc4s3)ccc2C)cc1 | - | 58[fluorescence artefact?] | - | - | - | -
CCOC(=O)c1c(NC(=O)CSc2nnc(C)s2)sc2c1CCN(C)C2 | - | 85.5[fluorescence artefact?] | - | - | - | -
Cc1ccc(C2/C(=C(/O)c3ccccc3)C(=O)C(=O)N2CCN2CCOCC2)o1 (stereo not given) | - | - | - | - | - | -
Cc1ccc(N2CCN(c3ccc(C)cc3)C2c2cccnc2)cc1 | - | - | - | - | - | -
Cc1cccc(C(=O)NNC(=O)CN2C(=O)c3ccccc3C2=O)c1 | . | . | 4.8 | . | . | .
Cc1ccc(S(=O)(=O)N2CCN(c3nc(C)c4c(c3C#N)CC(C)(C)OC4)CC2)cc1 | . | . | 6.1 | . | . | .
COc1ccc(CCNC(=O)c2ccc3c(=O)n(Cc4ccco4)c(=S)[nH]c3c2)cc1OC | - | 61.5[fluorescence artefact?] | - | - | - | -
Cn1c([N+](=O)[O-])cnc1CN1CCN(CCO)CC1 | - | . | . | . | . | .
COc1cccc(C2C(C(=O)Nc3nc4ccccc4s3)=C(C)NC3=C2C(=O)CC(C)(C)C3)c1OC (stereo not given) | . | . | 7.9 | . | . | .
Cc1ccc(N/N=C(\C#N)C(N)=S)c(C)c1 | . | . | 8.2 | . | . | .
SMILES | Smad3 inh | ERa SRC1 inh | MRP1 act | ERa SRC1 pot | ERb SRC1 inh | MRP resist rev
COc1ccccc1-c1cc(C(=O)NC(C)C)no1 | - | - | - | - | - | -
CCCC(=O)Nc1c(C)n[nH]c1C | . | . | - | . | . | .
Cc1c(NC(=O)CSc2ccc(Cl)cc2)cccc1-c1nc2ncccc2o1 | . | . | 6.2 | . | . | .
O=C(CNC(=O)c1ccco1)OCC(=O)c1ccc2ccccc2c1 | - | - | - | - | - | -
NC[C@H]1O[C@H](n2cnc3c(N)ncnc32)C[C@@H]1O | - | . | . | . | . | .
CCOC(=O)C(Sc1nn(C)c(=S)s1)C(C)=O (stereo not given) | - | - | - | - | - | -
COc1cc2c3cc1Oc1c(OC)c(OC)cc4c1[C@@H](Cc1ccc(O)c(c1)Oc1ccc(cc1)C[C@@H]3N(C)CC2)CN(C)C4 | - | . | . | . | . | .
COc1cc(NC(=O)CSc2nnc(-c3ccncc3)n2C2CCCCC2)ccc1NC(=O)c1ccco1 | . | . | - | . | . | .
Cc1ccc(N2C(=O)C3C4C=CC(CNC(=S)Nc5cccc(Cl)c5)(O4)C3C2=O)cc1 (stereo not given) | . | . | - | . | . | .
CCC(C)NS(=O)(=O)c1ccc(NC(C)=O)cc1 (stereo not given) | - | - | - | - | - | -
